According to paper PMC7862700, “An all-to-all approach to the identification of sequence-specific readers for epigenetic DNA modifications on cytosine”:

Columns and labels:
Experiment in all cases: DAPPL (digital affinity profiling via proximity ligation, sequencing); 10 mM Tris-HCl pH 7.5, 50 mM NaCl, 1 mM DTT, 4% glycerol, room temperature, 30 min; GST-TFs on glutathione beads, 16-mer random dsDNA library, 0.1% formaldehyde crosslink after washing; high values mean tight binding
Conditions in all cases: protein: recombinant; tags: N-terminal GST; dsDNA, one strand shown
ETV3L = molecular target: T1, ETV3L (Homo sapiens, UniProt Q6ZN32 1-361)
T1 sequence: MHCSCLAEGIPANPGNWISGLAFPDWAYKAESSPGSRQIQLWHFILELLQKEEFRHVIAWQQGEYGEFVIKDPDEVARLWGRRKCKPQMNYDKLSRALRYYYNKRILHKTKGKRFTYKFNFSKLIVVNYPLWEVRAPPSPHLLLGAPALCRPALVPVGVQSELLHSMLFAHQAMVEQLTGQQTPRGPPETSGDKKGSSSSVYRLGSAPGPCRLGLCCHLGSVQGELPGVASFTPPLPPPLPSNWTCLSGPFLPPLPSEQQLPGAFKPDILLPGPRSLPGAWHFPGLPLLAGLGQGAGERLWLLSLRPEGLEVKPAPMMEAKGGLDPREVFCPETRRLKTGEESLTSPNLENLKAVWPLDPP
Outline: (§1)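 Beads coated with glutathione captured GST-fused human transcription factors that had been expressed in yeast, and the factors were then given DNA barcodes and pooled with a tag-only sample. The pools were incubated with 200 nmole of a random double-stranded 16-mer DNA library in Tris/NaCl/DTT/glycerol buffer for 30 min at room temperature, washed, crosslinked with 0.1% formaldehyde and proximity-ligated with BsaI/T4 ligase at 37 °C for 1 h. PCR amplification and Illumina NextSeq500 sequencing came last. Binding signal is each hexamer's read frequency for a factor divided by its frequency for the tag-only sample.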

ETS2 = molecular target: T2, ETS2 (Homo sapiens, UniProt P15036 1-469)
T2 sequence: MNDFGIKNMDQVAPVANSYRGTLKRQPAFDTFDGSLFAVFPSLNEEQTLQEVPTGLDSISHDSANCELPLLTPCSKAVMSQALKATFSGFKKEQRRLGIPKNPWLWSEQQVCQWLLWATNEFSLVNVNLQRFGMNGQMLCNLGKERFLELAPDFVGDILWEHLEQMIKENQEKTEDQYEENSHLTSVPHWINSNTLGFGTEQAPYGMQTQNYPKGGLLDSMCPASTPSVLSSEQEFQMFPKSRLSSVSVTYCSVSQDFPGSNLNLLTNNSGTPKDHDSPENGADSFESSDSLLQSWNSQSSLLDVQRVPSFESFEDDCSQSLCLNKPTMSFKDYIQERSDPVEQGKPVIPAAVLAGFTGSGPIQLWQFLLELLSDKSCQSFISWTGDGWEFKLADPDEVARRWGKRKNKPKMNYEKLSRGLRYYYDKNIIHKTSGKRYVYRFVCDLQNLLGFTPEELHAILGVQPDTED
Outline: as §1

SPDEF = molecular target: T3, SPDEF (Homo sapiens, UniProt O95238 1-335)
T3 sequence: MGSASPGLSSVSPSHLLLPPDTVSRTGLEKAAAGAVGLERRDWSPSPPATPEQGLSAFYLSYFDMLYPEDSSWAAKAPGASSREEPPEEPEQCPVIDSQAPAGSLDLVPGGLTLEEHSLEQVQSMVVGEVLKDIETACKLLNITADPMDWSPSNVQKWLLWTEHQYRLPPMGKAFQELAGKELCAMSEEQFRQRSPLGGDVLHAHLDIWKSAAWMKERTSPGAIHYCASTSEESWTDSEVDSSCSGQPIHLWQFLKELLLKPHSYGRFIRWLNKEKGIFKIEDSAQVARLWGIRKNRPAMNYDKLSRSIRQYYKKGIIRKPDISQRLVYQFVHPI
Outline: as §1

ETV7 = molecular target: T4, ETV7 (Homo sapiens, UniProt Q9Y603 1-341)
T4 sequence: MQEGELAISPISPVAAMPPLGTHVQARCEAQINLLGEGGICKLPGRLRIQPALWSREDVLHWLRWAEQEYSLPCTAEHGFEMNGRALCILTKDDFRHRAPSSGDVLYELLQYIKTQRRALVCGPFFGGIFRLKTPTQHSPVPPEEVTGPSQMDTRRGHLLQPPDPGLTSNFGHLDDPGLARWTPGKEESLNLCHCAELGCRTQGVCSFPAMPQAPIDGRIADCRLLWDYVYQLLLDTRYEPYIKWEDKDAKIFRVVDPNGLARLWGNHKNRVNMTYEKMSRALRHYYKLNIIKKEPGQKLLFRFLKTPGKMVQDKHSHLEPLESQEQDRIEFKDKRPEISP
Outline: as §1

ELF5 = molecular target: T5, ELF5 (Homo sapiens, UniProt Q9UKW6-2 1-255)
T5 sequence: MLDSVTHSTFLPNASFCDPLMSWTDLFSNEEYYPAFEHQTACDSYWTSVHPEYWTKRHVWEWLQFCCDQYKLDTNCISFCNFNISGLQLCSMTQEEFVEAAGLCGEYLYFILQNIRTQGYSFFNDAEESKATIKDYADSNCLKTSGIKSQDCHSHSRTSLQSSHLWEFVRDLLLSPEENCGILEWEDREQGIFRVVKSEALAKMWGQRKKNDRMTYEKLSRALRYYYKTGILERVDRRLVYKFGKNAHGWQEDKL
Outline: as §1

ETV6 = ETV6 (Homo sapiens, UniProt P41212 1-452)
Outline: as §1

ETV3 = molecular target: T6, ETV3 (Homo sapiens, UniProt P41162-2 1-143)
T6 sequence: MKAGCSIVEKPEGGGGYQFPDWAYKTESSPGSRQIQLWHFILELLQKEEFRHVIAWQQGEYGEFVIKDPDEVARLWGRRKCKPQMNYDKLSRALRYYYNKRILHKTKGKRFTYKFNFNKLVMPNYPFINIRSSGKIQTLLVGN
Outline: as §1

Sequence of ETV6 (P41212 whole entry): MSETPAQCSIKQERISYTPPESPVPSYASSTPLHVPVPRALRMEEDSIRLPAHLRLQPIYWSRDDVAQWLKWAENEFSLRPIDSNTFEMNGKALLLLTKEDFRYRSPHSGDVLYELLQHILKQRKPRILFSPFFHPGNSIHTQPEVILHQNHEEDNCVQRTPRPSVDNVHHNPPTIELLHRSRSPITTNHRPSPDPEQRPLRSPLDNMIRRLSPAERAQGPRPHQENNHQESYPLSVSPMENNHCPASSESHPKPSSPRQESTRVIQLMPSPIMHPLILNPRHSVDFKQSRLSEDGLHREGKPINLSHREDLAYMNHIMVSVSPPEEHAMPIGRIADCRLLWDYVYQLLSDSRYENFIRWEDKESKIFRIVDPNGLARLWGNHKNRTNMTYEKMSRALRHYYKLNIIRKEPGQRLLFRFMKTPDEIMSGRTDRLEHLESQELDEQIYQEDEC

Sequence | binding signal (ETV3L) | binding signal (ETS2) | binding signal (SPDEF) | binding signal (ETV7) | binding signal (ELF5) | binding signal (ETV6) | binding signal (ETV3)
TAGTCC | 1.12 fold enrichment (6-mer frequency, TF over GST control) | 1.06 fold enrichment (6-mer frequency, TF over GST control) | 1.2 fold enrichment (6-mer frequency, TF over GST control) | 1.13 fold enrichment (6-mer frequency, TF over GST control) | 1.06 fold enrichment (6-mer frequency, TF over GST control) | 1.14 fold enrichment (6-mer frequency, TF over GST control) | 
TCATAA | 1 fold enrichment (6-mer frequency, TF over GST control) | 1.01 fold enrichment (6-mer frequency, TF over GST control) | 1.01 fold enrichment (6-mer frequency, TF over GST control) |  | 1.02 fold enrichment (6-mer frequency, TF over GST control) |  | 
TCATGA | 1.03 fold enrichment (6-mer frequency, TF over GST control) | 1.04 fold enrichment (6-mer frequency, TF over GST control) |  | 1 fold enrichment (6-mer frequency, TF over GST control) | 1.05 fold enrichment (6-mer frequency, TF over GST control) |  | 1.06 fold enrichment (6-mer frequency, TF over GST control)
TGGATT | 1.05 fold enrichment (6-mer frequency, TF over GST control) | 1.03 fold enrichment (6-mer frequency, TF over GST control) |  | 1.04 fold enrichment (6-mer frequency, TF over GST control) |  | 1.02 fold enrichment (6-mer frequency, TF over GST control) | 
AATCGA | 1.04 fold enrichment (6-mer frequency, TF over GST control) |  |  | 1.08 fold enrichment (6-mer frequency, TF over GST control) |  | 1.01 fold enrichment (6-mer frequency, TF over GST control) | 1.07 fold enrichment (6-mer frequency, TF over GST control)
GTTAAT | 1.11 fold enrichment (6-mer frequency, TF over GST control) | 1.08 fold enrichment (6-mer frequency, TF over GST control) | 1.09 fold enrichment (6-mer frequency, TF over GST control) | 1.07 fold enrichment (6-mer frequency, TF over GST control) | 1.1 fold enrichment (6-mer frequency, TF over GST control) | 1.06 fold enrichment (6-mer frequency, TF over GST control) | 1.1 fold enrichment (6-mer frequency, TF over GST control)
AGACCT | 1.07 fold enrichment (6-mer frequency, TF over GST control) | 1.01 fold enrichment (6-mer frequency, TF over GST control) |  |  | 1.05 fold enrichment (6-mer frequency, TF over GST control) | 1.11 fold enrichment (6-mer frequency, TF over GST control) | 
ACACCA | 1.04 fold enrichment (6-mer frequency, TF over GST control) |  |  |  | 1.01 fold enrichment (6-mer frequency, TF over GST control) |  | 1.02 fold enrichment (6-mer frequency, TF over GST control)
CAAGGT | 1.12 fold enrichment (6-mer frequency, TF over GST control) | 1.11 fold enrichment (6-mer frequency, TF over GST control) | 1.03 fold enrichment (6-mer frequency, TF over GST control) | 1.1 fold enrichment (6-mer frequency, TF over GST control) |  | 1.01 fold enrichment (6-mer frequency, TF over GST control) | 1.02 fold enrichment (6-mer frequency, TF over GST control)
AAAAGT | 1.08 fold enrichment (6-mer frequency, TF over GST control) | 1.07 fold enrichment (6-mer frequency, TF over GST control) | 1.12 fold enrichment (6-mer frequency, TF over GST control) | 1.16 fold enrichment (6-mer frequency, TF over GST control) | 1.08 fold enrichment (6-mer frequency, TF over GST control) | 1.06 fold enrichment (6-mer frequency, TF over GST control) | 1.07 fold enrichment (6-mer frequency, TF over GST control)
TCAACG | 1.07 fold enrichment (6-mer frequency, TF over GST control) | 1.13 fold enrichment (6-mer frequency, TF over GST control) | 1.05 fold enrichment (6-mer frequency, TF over GST control) | 1 fold enrichment (6-mer frequency, TF over GST control) |  |  | 1.14 fold enrichment (6-mer frequency, TF over GST control)
CCTGGG | 1.22 fold enrichment (6-mer frequency, TF over GST control) | 1.14 fold enrichment (6-mer frequency, TF over GST control) | 1.11 fold enrichment (6-mer frequency, TF over GST control) | 1.39 fold enrichment (6-mer frequency, TF over GST control) | 1.17 fold enrichment (6-mer frequency, TF over GST control) | 1.1 fold enrichment (6-mer frequency, TF over GST control) | 1.08 fold enrichment (6-mer frequency, TF over GST control)
ATCAGC |  | 1.09 fold enrichment (6-mer frequency, TF over GST control) |  |  |  | 1.01 fold enrichment (6-mer frequency, TF over GST control) | 
AGTAAT | 1.07 fold enrichment (6-mer frequency, TF over GST control) | 1.15 fold enrichment (6-mer frequency, TF over GST control) | 1.1 fold enrichment (6-mer frequency, TF over GST control) | 1.19 fold enrichment (6-mer frequency, TF over GST control) | 1.2 fold enrichment (6-mer frequency, TF over GST control) | 1.15 fold enrichment (6-mer frequency, TF over GST control) | 1.03 fold enrichment (6-mer frequency, TF over GST control)
GTATCA | 1.09 fold enrichment (6-mer frequency, TF over GST control) | 1.05 fold enrichment (6-mer frequency, TF over GST control) | 1.08 fold enrichment (6-mer frequency, TF over GST control) | 1.04 fold enrichment (6-mer frequency, TF over GST control) | 1.03 fold enrichment (6-mer frequency, TF over GST control) | 1.01 fold enrichment (6-mer frequency, TF over GST control) | 1.09 fold enrichment (6-mer frequency, TF over GST control)
